Measured values from PubChem BioAssay (NCATS).
Results filed as inconclusive are left out. Where a call stands in place of a potency, no number is given. Calls of active or inactive are those of the source. The call rests on the fitted dose curve; in most records, active means well fitted inhibition curve with a large enough effect; inconclusive means small, poorly fitted or top-dose-only effect; inactive means flat fitted curve, though single readings scatter.

These molecules were tested on Zika virus NS2B-NS3 protease (assay: Primary screen GU AMC qHTS for Zika virus inhibitors (AID 1347154; further: nearly all actives have a fitted effect of over 70% in size)). Settings: Zika NS2B-NS3 unlinked protease, AMC fluorogenic substrate; series mostly up to 54.1 µM.
Summary of the method: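 Fluorogenic AMC-substrate cleavage by noncovalent NS2B-NS3 protease complex (25 nM, pH 8.0 Tris buffer with Tween 20) followed for 15 minutes at room temperature (~20% conversion). Percent inhibition from ex340/em450 signal change, fitted by 4-parameter Hill equation.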

| Structure (SMILES) | Potency |
| --- | --- |
| CCOC(=O)[C@H](CCc1ccccc1)N[C@@H](C)C(=O)N1CCC[C@H]1C(=O)O | inactive |
| CCOC(N)=O | inactive |
| Cc1onc(-c2ccccc2)c1-c1ccc(S(N)(=O)=O)cc1 | inactive |
| CN1CCN(C(=O)C2CCCCC2)CC1 | inactive |
| COc1ccc2cc(CCC(C)=O)ccc2c1 | inactive |
| Cc1c(I)c(=O)n(-c2ccccc2)n1C | inactive |
| CCN[C@H]1CN(CCCOC)S(=O)(=O)c2sc(S(N)(=O)=O)cc21 | inactive |
| Cc1cc(O)cc(C)c1Cl | inactive |
| Cc1c(NC(=O)c2cccnc2)c(=O)n(-c2ccccc2)n1C | inactive |
| NS(=O)(=O)c1cc(-c2nn[nH]n2)c(NCc2cccs2)cc1Cl | inactive |
| COC(=O)c1ccccc1C(=O)c1ccc(OCCN2CCCCC2)cc1 | inactive |
| NCc1ccc(S(N)(=O)=O)cc1 | inactive |
| COc1ccccc1OCC(O)CO (configuration not stated) | inactive |
| O=C(O)c1ccc[n+]([O-])c1 | inactive |
| C=CCN1C[C@H](C(=O)N(CCCN(C)C)C(=O)NCC)C[C@@H]2c3cccc4[nH]cc(c34)C[C@H]21 | inactive |
| CCN(CC)C(=O)c1cccc(C)c1 | inactive |
| FC(F)(F)C(Cl)Br (configuration not stated) | inactive |
| Cn1c([N+](=O)[O-])cnc1COC(N)=O | inactive |
| CC(C)CCOC(=O)c1ccc(N(C)C)cc1 | inactive |

| Structure (SMILES) | Potency |
| --- | --- |
| Cc1cc(NC(=O)C2=C(O)c3ccccc3S(=O)(=O)N2C)no1 | inactive |
| C[n+]1ccccc1/C=N/O | inactive |
| CCOc1ccccc1O[C@H](c1ccccc1)[C@H]1CNCCO1 | inactive |
| NNc1nnc(NN)c2ccccc12 | inactive |
| CC(=O)Oc1cccc(C)c1 | inactive |
| NC(=O)N[C@@H](CCC(=O)O)C(=O)O | inactive |
| OCCN1C[C@H](O)[C@@H](O)[C@H](O)[C@H]1CO | inactive |
| NS(=O)(=O)c1cc(C2(O)NC(=O)c3ccccc32)ccc1Cl (configuration not stated) | inactive |
| O=C(O)CCCCC1CCSS1 (configuration not stated) | inactive |
| C[C@@H](c1ncncc1F)C(O)(Cn1cncn1)c1ccc(F)cc1F (some centres not stated) | inactive |
| CN[C@@H]1[C@H](O)[C@H](NC)[C@H]2O[C@@]3(O)C(=O)C[C@@H](C)O[C@H]3O[C@@H]2[C@H]1O | inactive |
| O=C(O)c1ccc(OCCCOc2ccc(C(=O)O)cc2)cc1 | inactive |
| COc1ccc(Cc2cnc(N)nc2N)cc1OC | inactive |
| Cc1ccc(S(=O)(=O)NC(=O)NC2CCCCC2)cc1 | inactive |
| CC(=O)Nc1ccccc1 | inactive |
| NC(=O)CC[C@@H](N)C(=O)O | inactive |
| NC(=O)c1ccc([N+](=O)[O-])cc1Cl | inactive |
| CC(C)=CCC/C(C)=C/CO | inactive |
